# Results taken from PubChem BioAssay (NCI).
# Compounds without any hit were thinned out: in the full panel of roughly 79,000, 15% have a hit. Values without a mark were called inactive. Active and inactive are the calls of the source. Cut-off read from the data, not from the text of the source: active = growth inhibition above about 70%; inactive = the rest.
# Assay: NCI Yeast Anticancer Drug Screen. Data for the rad50 strain (AID 155);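 note: 0% = growth of vehicle-only cultures of the same strain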
# Conditions: S. cerevisiae rad50 strain growth inhibition, hits give high values
# Procedure: Growth inhibition of yeast strains with defined genetic alterations is measured as a screen for potential anti-cancer activity. Selected strains with alterations in DNA damage repair or cell cycle control were exposed to compounds and growth inhibition was measured relative to vehicle treated controls. The strain used in this assay is rad50
# [1] = at 5.0 µM (retest, dose inferred, filed as 0.5)
# [2] = at 50.0 µM (retest, dose inferred, filed as 5.0)
SMILES,growth inhibition [1],growth inhibition [2],growth inhibition (at 50.0 µM)
CN(C)C(=S)/N=c1\sn(C)/c(=N\C(=S)N(C)C)n1C,-30%,-14%,-0.5%
CCOC(=O)c1[nH]c2c([N+](=O)[O-])cccc2c1[N+](=O)[O-],-12%,15%,97% (active)
COC1CC(C)(NC(C)=O)C2OC(c3ccccc3)OCC2O1 (configuration not stated),-5%,-16%,81.8% (active)
O=c1[nH]cnc2nc(I)[nH]c12,1%,3%,14.8%
CCCCCCCCCCCCNCc1ccc2c(c1)OCO2,98% (active),96% (active),98.8% (active)
Cc1cc2c(c([N+](=O)[O-])c1C)C(=O)C(Br)=C(N)C2=O,95% (active),98% (active),93.5% (active)
O=C1C(CCl)=CS(=O)(=O)c2ccccc21,10%,99% (active),99.1% (active)
Cc1cc(N(CCOS(C)(=O)=O)CCOS(C)(=O)=O)ccc1C=Nc1cccc(Cl)c1,10%,80% (active),90.3% (active)
CC(=O)Oc1cc(OC(C)=O)c2cc(Br)ccc2c1OC(C)=O,-5%,63%,87.5% (active)
CC(=O)OCc1cc2c(s1)C(=O)c1sccc1C2=O,21%,83% (active),49.6%
O=C1OC2(CCCCC2)OC(=O)C1=Cc1ccc([N+](=O)[O-])s1,9%,99% (active),56.1%
O=C1C(Cl)=C(Nc2cc(Cl)ccc2Cl)C(=O)c2ccccc21,45%,99% (active),2.45%
CN(C)CC1CC/C(=C\c2ccc(Cl)c(Cl)c2)C1=O (configuration not stated),21%,98% (active),93.1% (active)
CCN(CC)CCC(=O)c1ccc(Oc2ccc(C)cc2)cc1,13%,71% (active),29.9%
